In PubChem BioAssay AID602449 (Sanford-Burnham Center for Chemical Genomics, 2012):
Screen size: about 360,000 compounds; about 5,000 (1.4%) were called active.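 The calls were made as follows: active = inhibition of 50% or more, scaled per plate between neutral and stimulator controls; inactive = the rest.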 Shown is part of a subset that was picked to be rich in actives.

Test: mitochondrial permeability transition pore inhibitors, primary screen, biochemical, isolated mouse mitochondria, absorbance (AID 602449);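 also: 0% = DMSO wells given calcium and 100% = 1 mM EGTA wells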
Conditions: Ca2+ swelling absorbance, 30 min, at 10 µM, active compounds read high

SMILES | inhibition
O=S(=O)(Nc1ccc(Cl)cn1)c1cnc(Cl)c(Br)c1 | 12.7% (inactive)
CC(C)(C)NC(=O)NC(=O)COC(=O)Cc1c(F)cccc1Cl | 2% (inactive)
Cc1cc2nc(SCCN3CCOCC3)[nH]c2cc1C | 0% (inactive)
CCN(CC(=O)Nc1ccccc1OC)C(=O)CC1CC2CCC1C2 (stereo not drawn) | 0.6% (inactive)
N#C/C(=C(/O)Cc1cccc2ccccc12)c1nc2ccccc2s1 | 95.9% (active)
O=C(Nc1ccc(N2C(=O)c3cccc4cccc(c34)C2=O)cc1)c1ccc(N2CCCCC2)c([N+](=O)[O-])c1 | 1.1% (inactive)
Cc1nc2c(OCc3cccc(Cl)c3)cccn2c1N(C)CC1CC1 | 88.2% (active)
CCOc1cccc2c1OC1(CCCCC1)N1N=C(c3cccnc3)CC21 (stereo not drawn) | 0.5% (inactive)
CC(=O)c1cccc(NC(=S)N2CCN(S(C)(=O)=O)CC2)c1 | 0.1% (inactive)
O=C(c1cc(-c2cccc(O)c2)on1)N1CCc2ccccc2C1 | 59.3% (active)
Cc1ccc(S(=O)(=O)Nc2ccc3ncccc3c2)cc1 | 85% (active)
O=C(CCCC(=O)N1CCN(c2cccc(Cl)c2)CC1)c1ccccc1 | -0.6% (inactive)
COc1cccc(CNc2nc(NCc3cccs3)nc3ccsc23)c1 | 77.8% (active)
Cc1cccc(NC(=S)N(CCN(C)C)C(C)c2ccco2)c1 (stereo not drawn) | -2.1% (inactive)
CCc1ccc(CN(C)C(C)C(=O)Nc2ccc(S(=O)(=O)N3CCCC3)cc2)cc1 (stereo not drawn) | 0.2% (inactive)
Cc1ccc(-n2ncc3c2CC(C)(C)CC3NC(=O)CCc2cnn(C)c2)cc1 (stereo not drawn) | -0.7% (inactive)
O=C(NC(Cc1c[nH]c2ccccc12)C(=O)O)/C(=C/c1ccco1)NC(=O)c1ccccc1 (stereo not drawn) | -1% (inactive)
CCOC(=O)N1CCN(C(=O)C2CCN(c3ncnc4c3sc3cccc(F)c34)CC2)CC1 | 50% (active)
Cc1nc(N2CCOCC2)c2c(C)c(C(=O)Nc3ccc(C(F)(F)F)cc3)sc2n1 | 72.5% (active)
N#Cc1cc([N+](=O)[O-])ccc1NC(=O)COC(=O)c1cnccn1 | -1.8% (inactive)
Cc1cccc(NC(=S)N2CCC(c3nc4ccccc4s3)CC2)c1 | 3% (inactive)
Cc1ccc(-c2nc(-c3cccnc3)sc2CC(=O)Nc2ccc(C)c(Cl)c2)cc1 | 93.3% (active)
Cc1ccc(-c2c[n+](=O)c3c(n2[O-])CCC3)cc1 | 0.3% (inactive)
O=C1c2ccccc2[C@@H]2C[C@@H](O)[C@H](Nc3ccccc3Cl)CCN12 | -0.5% (inactive)

SMILES | inhibition
COC(=O)[C@@]1(Cc2ccc(F)cc2)[C@H]2c3cc(C(=O)N(C)C)n(CCc4c[nH]c5ccc(OC)cc45)c3C[C@H]2CN1C(=O)c1ccccc1 | -3.6% (inactive)
CC1(C)CCSC(/C=C/c2ccccc2)=N1 | 1.3% (inactive)
O=C(O)c1cc(S(=O)(=O)N(Cc2ccccc2)c2cccc(C(F)(F)F)c2)ccc1Cl | 0.9% (inactive)
CC(C)(C)c1cc[n+](-c2[nH]c(=O)sc2/C=N/N=C(\[O-])c2ccccc2)cc1 | -1.9% (inactive)
CC(=O)Nc1nc2c(s1)C(=O)NCC(C)(C)C2 | 0% (inactive)
O=S(=O)(Nc1ccccc1N1CCOCC1)c1ccc(Cl)s1 | -0.7% (inactive)
Cc1ccc(NC(=O)Nc2ccc3oc(C)nc3c2)cc1 | -2.9% (inactive)
Cc1nc(NCCN)c(C#N)c2c1COC(C)(C)C2 | -1% (inactive)
CCOc1ccc(N2C(=O)/C(=C/c3ccc(C)o3)N(C)C2=S)cc1 | 4.3% (inactive)
COc1ccc(/C=C2/S/C(=N/N=C3\CC4CCC3(C)C4(C)C)NC2=O)cc1 (stereo not drawn) | -1.3% (inactive)
CC1CCCCC1NCC(=O)Nc1ccccc1C(=O)Nc1ccccc1 (stereo not drawn) | 1.8% (inactive)
CC1CCN(C(=O)c2ccccc2NC(=O)Cc2ccccc2)CC1 | 2% (inactive)
CCC(C)N(C(=O)Cn1nc(C)c([N+](=O)[O-])c1C)C1CCS(=O)(=O)C1 (stereo not drawn) | 0.4% (inactive)
COc1ccc(NC(=O)c2sc(=O)n(Cc3ccc(S(=O)(=O)N(C)C)cc3)c2C)cc1 | -1.7% (inactive)
CCC(C(=O)NCc1ccc(OC)cc1)n1nc(C)n2c(cc3occc32)c1=O (stereo not drawn) | 0.5% (inactive)
O=C1CCC(C(=O)N2CCCCO2)CN1Cc1cccc(C(F)(F)F)c1 (stereo not drawn) | 0.5% (inactive)
O=C(COC(=O)c1cnccn1)Nc1ccc(Cl)cc1C(F)(F)F | -0.1% (inactive)
O=C1CCN(Cc2ccc([N+](=O)[O-])cc2)CCN1[C@H](CO)Cc1ccccc1 | -0.2% (inactive)
CC(=O)Nc1ccc(NC(=O)COc2ccccc2C(=O)Nc2cccc(Cl)c2Cl)cc1 | 6.8% (inactive)
Cc1cccc(OCCNC(=O)CSc2ccc(C(F)(F)F)cc2[N+](=O)[O-])c1 | 80.1% (active)
COc1cc(C(C(=O)NC2CCCC2)N(C(=O)c2ccco2)c2ccccc2C(C)=O)cc(OC)c1OC (stereo not drawn) | -1.2% (inactive)
O=C(NCCc1ccccc1)c1ccc2c(c1)N(Cc1ccccc1)CCS2 | 0.6% (inactive)
COc1ccc(Cl)cc1NC(=O)COC(=O)C(CC(C)C)N1C(=O)C2CC=CCC2C1=O (stereo not drawn) | 1.6% (inactive)
OC(C#CCN1CCOCC1)(c1ccccc1)C1CCCCC1 (stereo not drawn) | -2.4% (inactive)

SMILES | inhibition
c1ccc(C(=NNc2nc3ccccc3s2)c2ccccn2)cc1 | 0.3% (inactive)
Cc1c(NC(=S)NC(=O)CCc2ccccc2)c(=O)n(-c2ccccc2)n1C | 0.3% (inactive)
Cc1ccc(CC(=O)Nc2ccc(S(=O)(=O)N3CCOCC3)cc2)cc1C | 1% (inactive)
CSc1ccc(/C=C2\NC(=O)NC2=O)cc1 | 0.6% (inactive)
Clc1ccc(-c2cc(C3CCNCC3)[nH]n2)c(Cl)c1 | 76.8% (active)
O=C(COC(=O)C1CC2C=CC1C2)Nc1ccccc1 (stereo not drawn) | -0.1% (inactive)
COc1cc(Br)c(-c2sc(Nc3ccccc3)n[n+]2-c2ccccc2)cc1OC | 1.6% (inactive)
Cc1ccc(Nc2c(O)nc[nH]c2=O)cc1C | -0.6% (inactive)
CC(C)(CCl)C(=O)Nc1ccc(Sc2ccc(F)cc2)cc1 | 73.1% (active)
CCOC(=O)c1ccc[n+](CC(=O)Nc2ccccc2OC(F)F)c1 | -3.5% (inactive)
O=c1[nH]c(/C=C/c2cccc(Br)c2)nc2ccccc12 | 2.1% (inactive)
CN(C)C(=O)c1cc(Br)ccc1Cl | 1.1% (inactive)
COc1ccc(S(=O)(=O)Nc2ccc3oc(C)c(C(C)=O)c3c2)cc1 | 93.4% (active)
COc1cccc(C(=O)CC(=O)C(=O)Nc2ccc([N+](=O)[O-])cc2C)c1 | -17.7% (inactive)
COC(=O)[C@]1(S(=O)(=O)c2ccccc2)C[C@@H]2ON=C(c3ccc(OC)cc3)[C@@H]2C1 | 1% (inactive)
CN(C)CCN=c1cc(-c2ccccc2)oc2ccc(Cl)cc12 | 3% (inactive)
O=C(Cc1ccc(-n2c(=O)[nH]c3ccccc3c2=O)cc1)N1CCN(c2cccc(Cl)c2)CC1 | 53% (active)
C=CCC1(CC=C)CCCN1C(=O)c1cc(COc2ccc(-n3cncn3)cc2)on1 | 105% (active)
O=C(C[C@H]1C[C@@H]2c3cc(NC(=O)C4CCC4)ccc3O[C@@H]2[C@H](CO)O1)NC1CCCCC1 | -0.5% (inactive)
O=C(Nc1ccccc1F)C1C2C=CC3(O2)C1C(=O)N(c1cccnc1)C3C(=O)NC1CCCCC1 (stereo not drawn) | 1.6% (inactive)
Cc1ccc(S(=O)(=O)N(Cc2ccccc2)c2ccccn2)cc1[N+](=O)[O-] | 0.2% (inactive)
Cc1nc2nc(SCC(=O)Nc3cccc(F)c3)[nH]c2cc1Br | 63.9% (active)
COc1ccc(Cl)cc1C(=O)NNC(=S)NC1CCCC1 | -0.5% (inactive)
O=C(Nc1ccc(F)cc1)C1CCN(C(=O)c2ccc([N+](=O)[O-])cc2)CC1 | 0.6% (inactive)

SMILES | inhibition
Cc1cc(OCCCC(=O)NCCN2C(=O)S/C(=C\c3cccnc3)C2=O)ccc1Cl | 84.3% (active)
Cc1ccc(C)c(OCCC(=O)OCC(=O)N2CCN(c3ccccc3)CC2)c1 | -0.6% (inactive)
CCOc1ccc(CN2CCN(Cc3ccon3)CC2CCO)cc1 (stereo not drawn) | -1.1% (inactive)
COc1ccc2oc(C(=O)N(CC(C)C)C3CCS(=O)(=O)C3)c(C)c2c1 (stereo not drawn) | -1.1% (inactive)
Cc1ccc(OCCNC(=O)CNC(=O)c2ccc(C)c(C)c2)cc1 | -0.6% (inactive)
O=c1c2ccccc2nc2n1C(CSc1ccc(Cl)cc1)CN2 (stereo not drawn) | -1.7% (inactive)
Cc1cc(C)c(NC(=O)CSc2nc3ccncc3[nH]2)c(C)c1 | -1.3% (inactive)
CCOC(=O)C1CCN(C(=O)Cc2c(C(=O)O)[nH]c3ccccc23)CC1 | 0.3% (inactive)
CCC(C)(C)NC(=O)CN(C(=O)C(=O)Nc1ccc2c(c1)OCCO2)C(C)(C)CC | -1% (inactive)
COc1ccc(N2CC(C(=O)NCCN3C(=O)S/C(=C\c4cccnc4)C3=O)CC2=O)c(OC)c1 (stereo not drawn) | -0.2% (inactive)
COc1ccc(S(=O)(=O)N2CCOCC2)cc1NC(=O)Cc1c(F)cccc1Cl | -0.8% (inactive)
CSCCC(NC(=O)c1ccc(=O)n(C)n1)c1nc2ccccc2[nH]1 (stereo not drawn) | -0.7% (inactive)
CC(C)c1ccc(CC(=O)N2CCC2(C)C(=O)NS(=O)(=O)c2ccc(C(C)(C)C)cc2)cc1 (stereo not drawn) | 1.8% (inactive)
Cc1ccc(Oc2cc(NC(=O)CCCn3nc(C)c([N+](=O)[O-])c3C)cc([N+](=O)[O-])c2)cc1 | 40.9% (inactive)
Cc1cc(C)c(C)c(S(=O)(=O)Nc2cccnc2)c1C | 1.4% (inactive)
Nc1ncnc2c1ncn2[C@@H]1O[C@H](CNCc2cccn2-c2nccs2)[C@@H](O)[C@H]1O | -2.5% (inactive)
O=C1NC[C@H](CCCCN2C[C@H](Cc3ccccc3)N(Cc3ccccc3)C(=O)C2=O)N(CCc2ccc(O)cc2)C1=O | -0.9% (inactive)
Cc1ccc(SCCSc2ncccn2)cc1 | 1.5% (inactive)
Fc1cccc(Cc2c(-c3cccc(Cl)c3)nc3ccc(Br)cn23)c1 | 2.5% (inactive)
CCOC(=O)c1nnn2c3ccccc3c(=O)n(C)c12 | 1.2% (inactive)
CC(=O)c1c(C)[nH]c(C(=O)COC(=O)c2cccc(S(=O)(=O)N(C)c3ccccc3)c2)c1C | 99.3% (active)
